In assay [1] the target is Estrogen receptor beta (Homo sapiens) (UniProt Q92731). Briefly: qHTS assay to identify small molecule antagonists of the estrogen receptor beta (ER-beta) signaling pathway (AID 1259378; active = well fitted inhibition curve with a large enough effect in the signal ratio in the repeat runs, not every such curve was filed as active; the % refers to the signal ratio; note: potency is the fitted concentration of half-maximal effect). A digest of the protocol: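 ER-beta-UAS-bla HEK293T (GripTite) cells in 2% charcoal-stripped FBS medium were preincubated 6 hr at 37C, dosed with compound, then stimulated with 1 nM E2 (final) for 16 hr; beta-lactamase reporter read by B/G FRET fluorescence after 2 hr substrate loading.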
Background: Quantitative high-throughput screening tests each substance at several concentrations.

A short description of assay [2]: qHTS assay to identify small molecule agonists of the androgen receptor (AR) signaling pathway in the presence of an antagonist - cell viability counter screen (AID 1259379). Note: nearly all actives have a fitted effect of over 25% in size. Note: potency is the fitted concentration of half-maximal effect. The method in brief:
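Fluorescence from CellTiter-Fluor, added after 15 hr and read 1 hr later, gave cell viability. Cells were MDA-kb2 exposed to compounds (15 concentrations) in the presence of 3.0uM nilutamide at 37C, 0% CO2.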

Assay [3] in a line: qHTS assay to identify small molecule agonists of the estrogen receptor beta (ER-beta) signaling pathway - cell viability counter screen (AID 1259380). Note: nearly all actives have a fitted effect of over 30% in size. Note: potency is the fitted concentration of half-maximal effect. The method in brief:
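Same-well viability counter screen. Cells: ER-beta-UAS-bla HEK293T, plated 6 hr before compound, in 2% charcoal-stripped FBS. Compound exposure 16 hr, 37C; viability by CellTiter-Glo luminescence after 30 min at room temperature.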

A short description of assay [4]: qHTS assay to identify small molecule antagonists of the estrogen receptor beta (ER-beta) signaling pathway - cell viability counter screen (AID 1259382). Note: nearly all actives have a fitted effect of over 55% in size. Note: potency is the fitted concentration of half-maximal effect. The method in brief:
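Following a 6 hr plating period, HEK293T cells carrying a UAS-driven beta-lactamase reporter under ER-beta control received compounds and 1nM E2 (final). After 16 hr at 37C and 2 hr substrate loading, CellTiter-Glo luminescence indicated viability.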

The target in assay [5] is Estrogen receptor (Homo sapiens) (UniProt P03372). Put plainly: qHTS assay to identify small molecule agonists of the estrogen receptor alpha (ER-alpha) signaling pathway in the presence of an antagonist (AID 1259383; calls by dose curve; note: nearly all actives have a fitted effect of over 15% in size; note: potency is the fitted concentration of half-maximal effect; for activation: top concentration of the series differs between compounds). A digest of the protocol: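 Cells are hormone-deprived for 5 days (charcoal-stripped FBS, no phenol red), plated for 24hr, spiked with 10.0nM ICI-182,780, then dosed at 15 concentrations. After 22hr at 37C, ONE-Glo luminescence reports ERE-luciferase activity.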

Assay [6] in a line: qHTS assay to identify small molecule agonists or antagonists of the thyroid stimulating hormone receptor (TSHR) signaling pathway - wild type cell line counter screen (AID 1259384; calls by dose curve). The method in brief: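 Wild-type HEK293 cells were plated 18 h at 37 C/5% CO2, pin-dosed with compound plus Ro20-1724 medium, held 30 min at room temperature, then given cAMP-d2 and anti-cAMP-cryptate; fluorescence was read after 1 h. Fifteen concentrations, triplicate.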

The target in assay [7] is Thyrotropin receptor (Homo sapiens) (UniProt P16473). Put plainly: qHTS assay to identify small molecule antagonists of the thyroid stimulating hormone receptor (TSHR) signaling pathway (AID 1259385; calls by dose curve; note: nearly all actives have a fitted effect of over 20% in size). A digest of the protocol: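 TSHR-HEK293 cells were plated and held 18 h at 37C/5% CO2, then given compound plus Ro20-1724 and stimulated with TSH at 1.5 ng/mL final. After 30 min at room temperature, cAMP was detected with cAMP-d2/anti-cAMP-cryptate (1 h) by fluorescence.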

Assay [8] in a line: qHTS assay to identify small molecule agonists of the estrogen receptor alpha (ER-alpha) signaling pathway in the presence of an antagonist - cell viability counter screen (AID 1259386).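 Note: cells exposed to compounds for 22 h at 37 °C before the viability read; nearly all actives have a fitted effect of over 30% in size.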 Note: potency is the fitted concentration of half-maximal effect. The method in brief:
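Cells are starved of estrogens for 5 days in charcoal-stripped serum, seeded for 24hr and co-treated with ICI-182,780 (10.0nM final) and test compounds. After 22hr at 37C, viability is read as CellTiter-Fluor fluorescence.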

Assay [9] concerns the target Progesterone receptor (Homo sapiens) (UniProt P06401). Put plainly: qHTS assay to identify small molecule antagonists of the progesterone receptor (PR) signaling pathway (AID 1346795; active = well fitted inhibition curve with a large enough effect in the signal ratio in the repeat runs, not every such curve was filed as active; the % refers to the signal ratio; note: potency is the fitted concentration of half-maximal effect). The method in brief: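 PR-UAS-bla HEK293T cells carrying a UAS-driven beta-lactamase reporter were plated in medium with 2% charcoal-stripped FBS and rested 6 hr at 37C. Compounds were added with 1 nM R5020 (final) for 16 hr, then FRET substrate loaded 2 hr at room temperature.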

A short description of assay [10]: qHTS assay to identify small molecule antagonists of the progesterone receptor (PR) signaling pathway - cell viability counter screen (AID 1346798). Note: nearly all actives have a fitted effect of over 50% in size. Note: potency is the fitted concentration of half-maximal effect. The method in brief:
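PR-UAS-bla HEK293T cells in medium with 2% charcoal-stripped FBS were treated with compounds plus R5020 for 16 hr at 37C. Cell viability was then read by CellTiter-Glo luminescence after 30 min at room temperature in the same wells.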

A short description of assay [11]: qHTS assay to identify small molecule agonists of the progesterone receptor (PR) signaling pathway - cell viability counter screen (AID 1346799; calls by dose curve; note: nearly all actives have a fitted effect of over 45% in size; note: potency is the fitted concentration of half-maximal effect). A digest of the protocol:
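PR-UAS-bla HEK293T cells, 3,000 per well in medium with 2% charcoal-stripped FBS, were preincubated 6 hr at 37C, then exposed to compounds for 16 hr; viability was read as CellTiter-Glo luminescence after 30 min at room temperature.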

A short description of assay [12]: qHTS assay to identify small molecule antagonists of the TGF-beta/Smad signaling pathway - cell viability counter screen (AID 1346824). Note: nearly all actives have a fitted effect of over 50% in size. Note: potency is the fitted concentration of half-maximal effect. The method in brief:
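SBE-bla HEK 293T cells were plated overnight at 37 C, then given compounds in DMSO plus TGF-beta1 (added as 0.25 ng/mL solution) for 5 hr. After the bla read, CellTiter-Glo was added to the same wells and luminescence read after 30 min at room temperature.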

The nature of assay [13]: qHTS assay to identify small molecule agonists of the TGF-beta/Smad signaling pathway - cell viability counter screen (AID 1346829). Note: nearly all actives have a fitted effect of over 45% in size. Note: potency is the fitted concentration of half-maximal effect. The method in brief: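 After overnight seating at 37 C and 5% CO2, reporter cells got compounds for 5 hr and FRET substrate for 2 hr; cell viability then came from CellTiter-Glo luminescence.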
A short description of assay [14]: qHTS assay to identify small molecule agonists of the TGF-beta/Smad signaling pathway (AID 1346859; active = well fitted activation curve with a large enough effect in the signal ratio in the repeat runs, not every such curve was filed as active; the % refers to the signal ratio; note: series mostly up to about 77 µM). The method in brief: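 HEK 293T cells stably carrying a beta-lactamase reporter driven by the Smad binding element were seeded overnight, exposed to DMSO-dissolved compounds for 5 hr at 37 C, 5% CO2, then loaded with FRET substrate for 2 hr at room temperature.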

Assay [15] concerns the target Thyrotropin-releasing hormone receptor (Homo sapiens) (UniProt P34981). Briefly: qHTS assay to identify small molecule antagonists of the thyrotropin-releasing hormone receptor (TRHR) signaling pathway (AID 1346877; active = well fitted inhibition curve with a large enough effect in the repeat runs, not every such curve was filed as active; note: potency is the fitted concentration of half-maximal effect). A digest of the protocol: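 Cells (TRHR-HEK293) are plated and kept 18 h at 37 °C/5% CO2. A calcium-sensitive dye is added for 2 h, compound follows for 5 min at room temperature, and TRH is then given at 1 nM final.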

Assay [16] shares this target. Briefly: qHTS assay to identify small molecule agonists of the thyrotropin-releasing hormone receptor (TRHR) signaling pathway (AID 1346891; calls by dose curve; note: series mostly up to about 58 µM). The method in brief: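 TRHR-expressing HEK293 cells were plated 18 h at 37 °C/5% CO2, loaded with calcium dye 2 h at 37 °C, then given compound in DMSO; fluorescence was read kinetically for 3 min at 1 s intervals.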
Assay [17] concerns the target Androgen receptor (Homo sapiens) (UniProt P10275). Briefly: qHTS assay to identify small molecule agonists of the androgen receptor (AR) signaling pathway in the presence of an antagonist (AID 1259381; calls by dose curve; note: nearly all actives have a fitted effect of over 15% in size). The method in brief: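 Cells are MDA-kb2 (human breast carcinoma, MMTV-luc, AR/GR responsive). Nilutamide is present at 3.0uM final throughout; compounds are added at 15 concentrations and incubated 16hr at 37C before ONE-Glo luminescence detection.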

The target of assay [18] is Progesterone receptor (Homo sapiens) (UniProt P06401). Briefly: qHTS assay to identify small molecule agonists of the progesterone receptor (PR) signaling pathway (AID 1346784; calls by dose curve; note: nearly all actives have a fitted effect of over 30% in size). The method in brief: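 PR-UAS-bla HEK 293T cells carrying a UAS-driven beta-lactamase reporter were seeded in medium with 2% charcoal-stripped FBS, preincubated 6 hr at 37C, then exposed to compounds in DMSO for 16 hr; agonism was read by LiveBLAzer B/G FRET fluorescence.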

Assay [19] deals with Estrogen receptor beta (Homo sapiens) (UniProt Q92731). Put plainly: qHTS assay to identify small molecule agonists of the estrogen receptor beta (ER-beta) signaling pathway (AID 1259377; active = well fitted activation curve with a large enough effect in the signal ratio in the repeat runs, not every such curve was filed as active; the % refers to the signal ratio; note: potency is the fitted concentration of half-maximal effect). The method in brief:
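ER-beta-UAS-bla HEK293T (GripTite) cells carrying a UAS-driven beta-lactamase reporter, in medium with 2% charcoal-stripped FBS, were exposed to compounds for 16 hr at 37C; LiveBLAzer B/G FRET substrate was then added and fluorescence read after 2 hours at room temperature.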

Values joined by “and” are separate entries in the source; they are usually repeats but may differ in a detail not shown here. Equal values may be shown once. Records with an inconclusive call do not appear. Active and inactive are the calls of the source. Unless noted, calls come from the whole dose curve; as a rule, active = well fitted curve in the direction sought with a large enough effect in the repeat runs; inconclusive = weak or mixed curves; inactive = no such curve, though single readings can be large; an effect the other way counts as inactive or inconclusive.

Chain of Thyrotropin receptor (Homo sapiens) (P16473 whole entry, looked up): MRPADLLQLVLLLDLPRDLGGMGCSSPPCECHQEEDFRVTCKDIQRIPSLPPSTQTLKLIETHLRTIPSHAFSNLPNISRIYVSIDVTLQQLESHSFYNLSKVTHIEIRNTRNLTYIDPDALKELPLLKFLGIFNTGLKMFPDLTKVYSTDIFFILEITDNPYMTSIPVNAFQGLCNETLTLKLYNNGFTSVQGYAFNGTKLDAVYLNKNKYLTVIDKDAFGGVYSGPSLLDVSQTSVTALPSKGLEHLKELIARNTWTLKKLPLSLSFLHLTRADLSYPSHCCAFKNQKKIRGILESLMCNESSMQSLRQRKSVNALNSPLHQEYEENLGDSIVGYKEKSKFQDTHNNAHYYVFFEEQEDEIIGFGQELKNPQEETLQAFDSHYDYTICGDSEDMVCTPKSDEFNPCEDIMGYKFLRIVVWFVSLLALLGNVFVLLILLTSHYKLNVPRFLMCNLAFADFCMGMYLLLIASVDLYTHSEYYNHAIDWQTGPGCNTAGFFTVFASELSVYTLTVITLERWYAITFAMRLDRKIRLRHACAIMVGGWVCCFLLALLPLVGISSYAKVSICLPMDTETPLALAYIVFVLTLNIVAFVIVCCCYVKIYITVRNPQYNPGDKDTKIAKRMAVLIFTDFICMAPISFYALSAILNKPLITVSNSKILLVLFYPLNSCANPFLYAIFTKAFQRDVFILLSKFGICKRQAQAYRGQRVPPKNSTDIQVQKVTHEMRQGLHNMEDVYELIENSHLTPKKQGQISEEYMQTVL
Chain of Progesterone receptor (Homo sapiens) (P06401 whole entry, looked up): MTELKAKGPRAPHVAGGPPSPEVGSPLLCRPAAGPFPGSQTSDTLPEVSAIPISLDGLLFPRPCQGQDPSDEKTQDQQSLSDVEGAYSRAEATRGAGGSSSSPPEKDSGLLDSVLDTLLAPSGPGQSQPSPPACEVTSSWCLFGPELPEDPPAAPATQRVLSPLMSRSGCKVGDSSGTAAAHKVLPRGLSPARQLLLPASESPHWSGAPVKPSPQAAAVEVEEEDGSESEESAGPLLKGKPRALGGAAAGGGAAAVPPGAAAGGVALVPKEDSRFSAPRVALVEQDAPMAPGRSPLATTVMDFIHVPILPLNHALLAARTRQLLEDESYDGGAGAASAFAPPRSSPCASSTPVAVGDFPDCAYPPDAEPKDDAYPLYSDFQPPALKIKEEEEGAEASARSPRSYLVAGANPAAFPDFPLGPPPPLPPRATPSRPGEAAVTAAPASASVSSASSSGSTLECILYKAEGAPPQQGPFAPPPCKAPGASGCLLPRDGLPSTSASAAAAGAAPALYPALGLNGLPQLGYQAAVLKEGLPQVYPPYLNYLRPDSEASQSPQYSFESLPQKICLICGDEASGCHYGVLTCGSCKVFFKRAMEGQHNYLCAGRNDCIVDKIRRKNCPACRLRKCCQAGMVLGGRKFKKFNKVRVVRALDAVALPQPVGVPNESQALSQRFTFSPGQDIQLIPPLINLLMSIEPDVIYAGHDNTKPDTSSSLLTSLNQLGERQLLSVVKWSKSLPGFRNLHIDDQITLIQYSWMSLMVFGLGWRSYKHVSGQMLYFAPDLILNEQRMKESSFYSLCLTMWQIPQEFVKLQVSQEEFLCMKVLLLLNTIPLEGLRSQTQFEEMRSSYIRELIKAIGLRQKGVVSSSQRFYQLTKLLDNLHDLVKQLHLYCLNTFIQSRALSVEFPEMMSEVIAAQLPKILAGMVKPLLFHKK
Chain of Estrogen receptor beta (Homo sapiens) (Q92731 whole entry, looked up): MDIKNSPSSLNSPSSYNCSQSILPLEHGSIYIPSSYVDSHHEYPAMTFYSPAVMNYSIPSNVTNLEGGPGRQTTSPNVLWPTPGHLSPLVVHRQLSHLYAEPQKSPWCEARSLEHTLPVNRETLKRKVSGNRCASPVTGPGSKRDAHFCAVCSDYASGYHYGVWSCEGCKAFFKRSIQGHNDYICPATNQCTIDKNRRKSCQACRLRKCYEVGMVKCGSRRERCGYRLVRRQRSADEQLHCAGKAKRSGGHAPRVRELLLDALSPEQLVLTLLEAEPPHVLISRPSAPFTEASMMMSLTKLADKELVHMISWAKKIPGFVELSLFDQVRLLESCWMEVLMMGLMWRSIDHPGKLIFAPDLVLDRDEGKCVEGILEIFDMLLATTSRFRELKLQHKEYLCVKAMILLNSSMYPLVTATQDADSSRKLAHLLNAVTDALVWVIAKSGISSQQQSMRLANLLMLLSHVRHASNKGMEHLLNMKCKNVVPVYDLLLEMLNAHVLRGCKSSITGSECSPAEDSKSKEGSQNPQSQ
Chain of Estrogen receptor (Homo sapiens) (P03372 whole entry, looked up): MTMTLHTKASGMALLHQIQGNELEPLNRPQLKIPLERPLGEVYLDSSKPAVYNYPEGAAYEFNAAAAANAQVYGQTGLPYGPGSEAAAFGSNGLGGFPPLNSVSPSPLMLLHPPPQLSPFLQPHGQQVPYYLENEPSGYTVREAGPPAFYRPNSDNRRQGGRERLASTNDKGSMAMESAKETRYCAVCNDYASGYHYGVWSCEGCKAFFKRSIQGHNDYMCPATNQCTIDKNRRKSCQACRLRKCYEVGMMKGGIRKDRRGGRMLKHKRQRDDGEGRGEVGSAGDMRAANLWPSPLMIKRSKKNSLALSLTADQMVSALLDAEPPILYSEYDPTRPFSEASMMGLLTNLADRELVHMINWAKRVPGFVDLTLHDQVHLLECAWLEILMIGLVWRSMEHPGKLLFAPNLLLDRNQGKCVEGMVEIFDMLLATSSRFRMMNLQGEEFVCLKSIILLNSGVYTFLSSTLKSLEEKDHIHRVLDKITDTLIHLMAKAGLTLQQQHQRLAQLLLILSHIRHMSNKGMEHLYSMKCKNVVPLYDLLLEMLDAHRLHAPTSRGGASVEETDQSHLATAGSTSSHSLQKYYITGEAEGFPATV
Chain of Thyrotropin-releasing hormone receptor (Homo sapiens) (P34981 whole entry, looked up): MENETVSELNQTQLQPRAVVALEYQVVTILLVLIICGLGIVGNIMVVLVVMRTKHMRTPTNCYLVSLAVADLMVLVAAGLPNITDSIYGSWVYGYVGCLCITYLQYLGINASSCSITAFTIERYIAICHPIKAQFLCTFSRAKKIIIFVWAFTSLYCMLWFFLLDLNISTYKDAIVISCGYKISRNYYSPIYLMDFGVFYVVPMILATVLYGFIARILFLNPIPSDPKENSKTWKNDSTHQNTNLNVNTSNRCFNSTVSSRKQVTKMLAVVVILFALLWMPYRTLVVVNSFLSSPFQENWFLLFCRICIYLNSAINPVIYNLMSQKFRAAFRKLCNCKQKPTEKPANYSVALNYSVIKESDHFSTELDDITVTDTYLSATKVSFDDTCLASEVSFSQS
Chain of Androgen receptor (Homo sapiens) (P10275 whole entry, looked up): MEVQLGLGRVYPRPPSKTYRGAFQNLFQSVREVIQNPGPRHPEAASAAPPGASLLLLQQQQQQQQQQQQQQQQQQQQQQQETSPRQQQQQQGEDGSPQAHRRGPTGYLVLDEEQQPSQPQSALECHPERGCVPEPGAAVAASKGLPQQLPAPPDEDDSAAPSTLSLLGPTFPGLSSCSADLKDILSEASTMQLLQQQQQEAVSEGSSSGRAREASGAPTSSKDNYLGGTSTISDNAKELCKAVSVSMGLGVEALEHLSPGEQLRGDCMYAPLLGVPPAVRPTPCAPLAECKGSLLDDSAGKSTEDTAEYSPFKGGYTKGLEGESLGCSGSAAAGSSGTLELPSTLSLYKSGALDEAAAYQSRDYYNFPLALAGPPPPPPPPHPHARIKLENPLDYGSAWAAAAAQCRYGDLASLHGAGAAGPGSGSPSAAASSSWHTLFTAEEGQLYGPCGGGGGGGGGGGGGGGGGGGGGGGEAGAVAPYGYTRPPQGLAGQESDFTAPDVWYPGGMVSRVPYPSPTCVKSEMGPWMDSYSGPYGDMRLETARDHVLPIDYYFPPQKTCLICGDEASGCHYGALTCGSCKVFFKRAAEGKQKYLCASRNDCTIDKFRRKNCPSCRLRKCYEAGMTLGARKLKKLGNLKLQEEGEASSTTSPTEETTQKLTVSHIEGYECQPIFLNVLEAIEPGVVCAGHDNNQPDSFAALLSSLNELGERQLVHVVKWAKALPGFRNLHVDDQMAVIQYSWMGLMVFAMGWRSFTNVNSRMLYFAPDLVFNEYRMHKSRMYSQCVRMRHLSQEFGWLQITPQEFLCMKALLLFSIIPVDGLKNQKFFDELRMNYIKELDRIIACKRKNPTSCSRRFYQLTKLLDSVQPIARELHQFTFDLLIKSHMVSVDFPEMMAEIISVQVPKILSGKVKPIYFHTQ

`CC(C)(c1ccccc1)c1ccc(O)cc1`: the Potency was 4.82 µM (active) and 7.7 µM (active) in assay [1]; 60.6 µM (active) in assay [3]; 68 µM (active) in [4]; 15.2 µM (active) and 15.4 µM (active) in [5]; 7.63 µM (active) and 9.69 µM (active) in [9]. Further, the Potency result in [2], in assay [6], in assay [7], in [8], in assay [10] and in assay [11] was “inactive” in each case. Moreover, the Potency entry in [12], in assay [13], in assay [14] and in [15] was “inactive” throughout. For the same molecule, the molecule was classed as inactive in assay [16].
For the molecule `C=CC(=O)OCC(CC)(COC(=O)C=C)COC(=O)C=C`, the Potency is 62.8 µM (active) and 24.3 µM (active) in assay [2]; 62.8 µM (active) and 19.3 µM (active) in [3]; 31.5 µM (active) and 19.3 µM (active) in assay [4]; 70.4 µM (active) and 43.3 µM (active) in assay [8]; 25 µM (active) and 17.2 µM (active) in assay [9]; 56 µM (active) and 43.3 µM (active) in assay [10]. Besides, the Potency in assay [11] is 70.4 µM (active) and 24.3 µM (active). Also, the outcome in [17] and in assay [16] was inactive. Besides, the Potency result in [5], in [6], in [7], in assay [12], in [13] and in [14] was “inactive” each time. Besides, the Potency result in [15] is “inactive”.
For the molecule `CC(C)(C#N)N=NC(C)(C)C#N`, the Potency entry in [2], in assay [3], in assay [4], in assay [5], in [6] and in assay [7] was “inactive” in each case. For the same molecule, the Potency result in [8], in [9], in assay [10], in assay [11], in [13] and in assay [15] was “inactive” in each case. The molecule was classed as inactive in [16].
For the molecule `O=C1C(Cl)=C(Cl)C(=O)c2ccccc21`, the Potency in assay [2] is 48.7 µM (active) and 54.5 µM (active); in assay [3], 27.4 µM (active) and 27.3 µM (active); in assay [4], 19.4 µM (active) and 30.6 µM (active); in assay [8], 43.4 µM (active) and 61.1 µM (active); in assay [9], 48.6 µM (active); in [10] it was 61.3 µM (active) and 61.1 µM (active). Further, the Potency in [11] was 61.1 µM (active); in assay [12], 49.1 µM (active) and 49 µM (active); in assay [13], 49.1 µM (active) and 43.6 µM (active); in assay [15], 21.4 µM (active) and 21.3 µM (active). Further, the Potency result in assay [5] and in [18] was “inactive” in each case. Also, the molecule was called inactive in assay [16].
Consider `C[C@]12CC[C@H]3[C@@H](CCC4=CC(=O)CC[C@@H]43)[C@@H]1CC[C@@H]2O`, for which the Potency in assay [19] is 540 nM (active) and 4.22 µM (active); in assay [5] it was 1.21 µM (active) and 6.68 µM (active). The Potency result in [2], in assay [3], in assay [4], in assay [6], in assay [7] and in assay [8] was “inactive” throughout. For the same molecule, the Potency result in assay [9], in assay [10], in [13] and in assay [15] was “inactive” each time. Moreover, in assay [16], the molecule was called inactive.
With `COc1ccc(CO)cc1`, the Potency result in assay [19], in assay [1], in assay [2], in assay [3], in assay [4] and in assay [6] was “inactive” throughout. The Potency result in assay [7], in [8], in assay [9], in assay [10], in [11] and in assay [12] was “inactive” in each case. The Potency result in assay [13] and in assay [15] was “inactive” each time. Further, in [16], the molecule was classed as inactive.
On to `C[N+](C)(C)CC(=O)O`, for which the Potency entry in [2], in [3], in [4], in assay [5], in [8] and in assay [18] was “inactive” each time. In addition, the Potency result in assay [9], in [10], in assay [11], in [12], in assay [13] and in [14] was “inactive” each time.
For the molecule `CCC/C=N/O`, the Potency result in assay [19], in [1], in assay [2], in [3], in [4] and in [5] was “inactive” throughout. Further, the Potency result in assay [8], in [18], in assay [9], in assay [10], in [11] and in assay [12] was “inactive” each time. In addition, the Potency result in assay [13], in assay [14] and in [15] was “inactive” each time. Besides, in assay [16], the call was inactive.

The values above are taken from PubChem BioAssay (Tox21).
